Data on ten molecules can be found in PubChem BioAssay (NCI).

Molecules are shown by their SMILES. The panel holds about 83,000 compounds, 20% with a hit somewhere; the sample as a whole holds those more often.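 Compound tested at a single concentration for 48 hours in 96-well plates; a percent growth value below 10 was scored as active.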 A number with no mark means an inactive call. The source made the active and inactive calls.

Assay in all cases: NCI-60 one-dose screen, 48 h (100 = growth as untreated, 0 = no growth, -100 = all killed)
In one test the test system is RPMI-8226 leukemia. The note with it: 10 µM unless noted.
The next test relates to OVCAR-5 ovarian. The note with it: 10 µM unless noted.
In a further test the test system is OVCAR-4 ovarian. The conditions noted are these: 10 µM unless noted.
The test system of another test is SK-OV-3 ovarian. The conditions noted are these: 10 µM unless noted.
In another test the test system is OVCAR-3 ovarian. The conditions noted are these: 10 µM unless noted.
A further test relates to HS 578T breast. The note with it: 10 µM unless noted.
Another test relates to NCI/ADR-RES ovarian. The conditions noted are these: 10 µM unless noted.
The test system of a further test is T-47D breast. The conditions noted are these: 10 µM unless noted.
A further test concerns BT-549 breast. The conditions noted are these: 10 µM unless noted.
Another test deals with MDA-MB-435 melanoma. The note with it: 10 µM unless noted.
The test system of a further test is SW-620 colon. The note with it: 10 µM unless noted.
In a further test the test system is MCF7 breast. The conditions noted are these: 10 µM.
The next test deals with HCT-116 colon. The note with it: 10 µM unless noted.
A further test concerns HCC-2998 colon. The conditions noted are these: 10 µM unless noted.
Another test has as its system KM12 colon. The note with it: 10 µM unless noted.
The next test deals with IGROV1 ovarian. The conditions noted are these: 10 µM unless noted.
Another test has as its system OVCAR-8 ovarian. The conditions noted are these: 10 µM unless noted.

Take `N#C/C(=C\c1c(-c2ccccc2)[nH]c2ccccc12)C(=O)c1ccccc1`: the growth in the test on RPMI-8226 leukemia is -0.917% (active); in the test with OVCAR-5 ovarian, 70.5%; in the test on OVCAR-4 ovarian it was 68.9%; with SK-OV-3 ovarian, 57.4%; in the test on OVCAR-3 ovarian, -7.05% (active); with HS 578T breast, 16%. Further, the growth was 6.15% (active) with NCI/ADR-RES ovarian; 39% with T-47D breast; 61.5% in the test with BT-549 breast; 10.8% in the test with MDA-MB-435 melanoma; 19.9% in the test with SW-620 colon; 19.4% in the test on MCF7 breast. The figures for the growth with HCT-116 colon, with HCC-2998 colon and in the test with KM12 colon were 30.4%, 60.1% and 28.2%, respectively.
For the molecule `O=C(N=Nc1c(O)[nH]c2ccccc12)c1oc2ccccc2c1CN1CCN(c2ccccc2)CC1`, the growth with RPMI-8226 leukemia was 7.75% (active); in the test on OVCAR-5 ovarian it was 3.76% (active); in the test with OVCAR-4 ovarian, -79% (active); in the test with IGROV1 ovarian it was -5.86% (active); in the test with OVCAR-3 ovarian, -69.9% (active); with HS 578T breast, 27.3%. The growth was -34.9% (active) with NCI/ADR-RES ovarian; -17.7% (active) in the test with T-47D breast; 11.4% in the test on BT-549 breast; 26.3% with MDA-MB-435 melanoma; 0.43% (active) in the test with SW-620 colon; -22.7% (active) with MCF7 breast. Besides, the growth is -53.1% (active) in the test with HCT-116 colon and 23.1% with KM12 colon.
Regarding `Fc1ccc(Oc2ccc(Nc3ncnc4onc(-c5ccccc5)c34)cc2)cc1`, the growth was 113% in the test on RPMI-8226 leukemia; 101% in the test on OVCAR-5 ovarian; 102% in the test with OVCAR-4 ovarian; 87.6% in the test on IGROV1 ovarian; 109% with OVCAR-3 ovarian; 96.6% with HS 578T breast. The growth in the test on NCI/ADR-RES ovarian is 101%; in the test with T-47D breast, 94.5%; with BT-549 breast it was 78.6%; in the test with MDA-MB-435 melanoma it was 103%; in the test with SW-620 colon it was 95%; in the test with MCF7 breast it was 94.5%. The growth in the test with HCT-116 colon is 99.1%; in the test with HCC-2998 colon it was 105%; in the test with KM12 colon, 99.5%.
Take `Nc1nc(Nc2cccc(F)c2)nc2ccccc12`: the growth in the test on RPMI-8226 leukemia was 0.232% (active); with OVCAR-5 ovarian, 54.1%; in the test on OVCAR-4 ovarian, 40.4%; with SK-OV-3 ovarian it was 72.7%; in the test with IGROV1 ovarian, 28%; with OVCAR-3 ovarian it was 50.6%. In addition, the growth with HS 578T breast is 63.9%; in the test on NCI/ADR-RES ovarian, 38.1%; in the test on T-47D breast it was 41.5%; in the test on BT-549 breast, 75.7%; in the test on MDA-MB-435 melanoma, 18.6%; with SW-620 colon, 35.1%. Further, the growth with MCF7 breast was 41.5%; in the test with HCT-116 colon it was 23.1%; with HCC-2998 colon, -59.9% (active); in the test with KM12 colon, 59.2%.
Turning to `CCN(CC)CCNC(=O)C(Cl)=C1C(Cl)=C(Cl)C(Cl)=C1Cl`, the growth is 30.6% in the test on RPMI-8226 leukemia; 120% with OVCAR-5 ovarian; 41.9% with OVCAR-4 ovarian; 58.7% with SK-OV-3 ovarian; 59.1% in the test on IGROV1 ovarian; 40.1% in the test on OVCAR-3 ovarian. Moreover, the growth was 82.2% in the test with HS 578T breast; 44.7% in the test with NCI/ADR-RES ovarian; 56.6% with T-47D breast; 33.3% in the test with BT-549 breast; 33.9% with MDA-MB-435 melanoma; 34.7% in the test with SW-620 colon. For the same molecule, the growth in the test with MCF7 breast is 28.7%; in the test with HCT-116 colon, 13.9%; in the test on KM12 colon, 23.6%.
With `COc1ccc(/C=C2\CCC/C(=C\c3ccc(OC)c(OC)c3)C2=O)cc1OC`, the growth in the test on RPMI-8226 leukemia is -4.53% (active); in the test with OVCAR-5 ovarian it was 41%; in the test with OVCAR-4 ovarian it was -0.91% (active); in the test on SK-OV-3 ovarian, 29.7%; with IGROV1 ovarian it was 4.96% (active); in the test with OVCAR-3 ovarian, 13.8%. Further, the growth in the test on HS 578T breast was 41.2%; with NCI/ADR-RES ovarian, 11%; in the test with T-47D breast, 19.3%; in the test on BT-549 breast, 13%; in the test on MDA-MB-435 melanoma, -8.1% (active); in the test with SW-620 colon, -21.7% (active). Further, the figures for the growth in the test with HCT-116 colon, in the test on HCC-2998 colon and with KM12 colon were -68.3% (active), -30.1% (active) and -75.2% (active), respectively.
Consider `COc1ccc(C(=O)C2CC2c2ccc(Cl)cc2)cc1` (configuration not stated), for which the growth in the test on RPMI-8226 leukemia is 38.4%; in the test on OVCAR-5 ovarian, 115%; with OVCAR-4 ovarian it was 72.2%; in the test with SK-OV-3 ovarian, 104%; in the test on IGROV1 ovarian, 83.7%; in the test with OVCAR-3 ovarian it was 74.7%. Further, the growth with HS 578T breast was 82.4%; with NCI/ADR-RES ovarian, 78.9%; in the test on T-47D breast it was 80.8%; in the test on BT-549 breast, 57.3%; in the test on MDA-MB-435 melanoma, 95.6%; with SW-620 colon, 102%. Further, the growth in the test with MCF7 breast is 103%; in the test with HCT-116 colon it was 77.1%; in the test with HCC-2998 colon, 98.8%; in the test with KM12 colon, 68.7%.
Regarding `COc1cc(C2C(C#N)=C(N)OC3=C2C(=O)c2ccccc2C3=O)cc(OC)c1O` (configuration not stated), the growth with RPMI-8226 leukemia is 17.1%; in the test with OVCAR-5 ovarian it was 65.5%; in the test on OVCAR-4 ovarian, 81.9%; in the test with SK-OV-3 ovarian, 48.2%; in the test with IGROV1 ovarian, 62.1%; in the test on OVCAR-3 ovarian, 1.44% (active). Besides, the growth with HS 578T breast was 6.8% (active); with NCI/ADR-RES ovarian, 66.5%; in the test on T-47D breast, 88.4%; in the test with BT-549 breast it was 57.7%; with MDA-MB-435 melanoma, -31% (active); with SW-620 colon, 13.4%. Further, the growth in the test with MCF7 breast is 20%; in the test with HCT-116 colon it was 22.5%; in the test on HCC-2998 colon, 45%; with KM12 colon, 14%.
In the case of `CC1=CCC(OC(=O)C(C)(C)CCC(O)(C(=O)OC2(C(C)C)CCC3(C)OC3C2)C(C)C)(C(C)C)CC1` (configuration not stated), the growth is -37.8% (active) with RPMI-8226 leukemia; -77.9% (active) with OVCAR-5 ovarian; -84.1% (active) in the test with OVCAR-4 ovarian; -92.2% (active) in the test on SK-OV-3 ovarian; -60.5% (active) in the test on IGROV1 ovarian; -97% (active) in the test with OVCAR-3 ovarian. The growth in the test with HS 578T breast is -7.09% (active); with NCI/ADR-RES ovarian it was -9.23% (active); in the test with T-47D breast, -55.2% (active); in the test with BT-549 breast, -88.6% (active); with MDA-MB-435 melanoma, -98% (active); in the test with SW-620 colon, -62.1% (active). Moreover, the growth with MCF7 breast is -61.1% (active); in the test with HCT-116 colon it was -41.2% (active); in the test with HCC-2998 colon, -72.8% (active); in the test on KM12 colon, -79% (active).
Take `CCOC(=O)c1cc2c(n1Cc1ccccc1OC)-c1oncc1CCC2`: the growth is 14.9% in the test on RPMI-8226 leukemia; 35.4% with OVCAR-8 ovarian; 69.5% with OVCAR-5 ovarian; 8.96% (active) in the test on OVCAR-3 ovarian; 10.9% with HS 578T breast; 15% with NCI/ADR-RES ovarian. For the same molecule, the growth was 38.6% in the test with T-47D breast; 54.9% with BT-549 breast; -1.95% (active) with MDA-MB-435 melanoma; 23.8% in the test on SW-620 colon; 14% in the test with MCF7 breast; 29.5% with HCT-116 colon. Also, the growth was 53.6% in the test with HCC-2998 colon and 41.9% with KM12 colon.
